High-throughput results (PubChem BioAssay)
RORg inh: inhibitors of mouse ROR gamma transcriptional activity. P51450. Drosophila S2 Gal4-RORgamma UAS-luciferase reporter, 20 h. Potency, µM (titrated, usually from 53.6 µM), without a hit: at the highest dose activity change, negative = inhibition, most hits filed as inhibitors. 5.4% of 310,000 active; note: potency is the fitted concentration of half-maximal effect; nearly all actives have a fitted effect of over 60% in size
Target sequence (P51450 whole entry, looked up, the tested form may be a part): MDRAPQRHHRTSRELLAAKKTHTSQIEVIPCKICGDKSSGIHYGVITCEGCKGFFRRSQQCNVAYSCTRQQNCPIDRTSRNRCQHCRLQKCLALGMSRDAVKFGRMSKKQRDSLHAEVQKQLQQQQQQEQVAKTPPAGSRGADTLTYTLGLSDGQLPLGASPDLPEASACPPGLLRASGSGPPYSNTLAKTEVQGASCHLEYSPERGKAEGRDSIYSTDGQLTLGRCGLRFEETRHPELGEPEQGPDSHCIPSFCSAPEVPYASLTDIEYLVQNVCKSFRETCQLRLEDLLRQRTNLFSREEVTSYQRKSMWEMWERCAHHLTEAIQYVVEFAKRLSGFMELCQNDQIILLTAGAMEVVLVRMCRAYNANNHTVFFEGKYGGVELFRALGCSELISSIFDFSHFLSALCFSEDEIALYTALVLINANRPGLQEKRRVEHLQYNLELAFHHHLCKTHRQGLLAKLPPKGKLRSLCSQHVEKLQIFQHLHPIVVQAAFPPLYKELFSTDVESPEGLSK
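Using a luciferase readout, inhibitors were identified by reduced reporter activity in Drosophila cells coexpressing a copper-inducible Gal4–ROR gamma fusion and UAS-driven Photinus luciferase, incubated 20 hr after 700 uM copper sulfate.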
TSHR antagonist: antagonists of human thyroid stimulating hormone receptor. P16473. TSHR-expressing cells, TSH-stimulated cAMP HTRF, 2 h; hits give low values. activity change, negative = inhibition, % at 11.5 µM. 0.2% of 330,000 active;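 active = activity change below a set negative limit, meaning inhibition stronger than a set level, cut at about -70% in these data; inconclusive = activity change between two set negative limits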
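TSHR-expressing cells were treated with compounds, then stimulated with TSH at EC80 (4nM final) for 2 hours at 37 deg C. Cellular cAMP was measured by HTRF competition between lysate cAMP and cAMP-d2 for a cryptate-labelled anti-cAMP antibody.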
Gal4-VP16 FLuc: inhibits Gal4-VP16 luciferase reporter, ROR gamma counter-screen; Drosophila S2 Gal4-VP16 UAS-luciferase, luminescence, 20 h; Potency, µM (series often up to 53.6 µM), inactives show at the highest dose activity, negative = inhibition, actives largely listed as inhibitors; 3.5% of 310,000 active; AID 2546;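 note: Gal4-VP16 expression switched on by copper sulfate through the metallothionein promoter; potency is the fitted concentration of half-maximal effect; nearly all actives have a fitted effect of over 50% in size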
B2AR arrestin: agonists driving beta-arrestin recruitment to human beta2-adrenergic receptor; 0.02% of 330,000 active; Potency, µM (highest dose often 46.1 µM), for the others: at the highest dose activation, actives largely listed as activators; beta-arrestin recruitment to beta2AR, cell-based reporter; AID 492947;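 note: potency is the fitted concentration of half-maximal effect; 0% = DMSO controls and full agonism = EC100 isoproterenol or metaproterenol; nearly all actives have a fitted effect of over 65% in size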
ELG1 repair inh: inhibitors of ELG1-dependent DNA repair in HEK293T cells; HEK293T ELG1-luciferase reporter, luminescence, 16 h; DNA damage induced by 5-fluorouridine; Potency, µM (titrated, usually from 46.1 µM), for the others: top-dose activity change, negative = inhibition, usual class: inhibitors; 2.3% of 330,000 active; AID 504467; note: potency is the fitted concentration of half-maximal effect; nearly all actives have a fitted effect of over 55% in size
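DMSO vehicle served as the neutral condition. Each well held 2,000 cells given 5-fluorouridine plus compound; after 16 hr at 37 °C/5% CO2, ONE-Glo was added and luciferase measured 30 min later.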
The depositor's hits bear a star; ? = inconclusive; · = no result given; ! = not active in a repeat; [ ] = remark or other dose. Sampled rows, rich in hits. Any-hit rate of the full collection: about 7.5%. Unless noted, calls come from the whole dose curve; as a rule, active = well fitted curve in the direction sought with a large enough effect; inconclusive = small, poorly fitted or top-dose-only effect, or another doubt; inactive = no such curve, though single readings can be large; an effect the other way counts as inactive or inconclusive. Unless noted, % is set by controls: 0 for no effect and ±100 for the full control effect.

SMILES	RORg inh	TSHR antagonist	Gal4-VP16 FLuc	B2AR arrestin	ELG1 repair inh
COc1ccc(C(=O)NC(=S)NNC(=O)c2cccnc2)cc1	16µM*	2	-13%	0%	-26%
S=c1[nH]nc(-c2ccco2)n1/N=C/c1cccs1	-27%	-6	?	0%	19%
Cc1ccc(-c2n[nH]c(=S)n2-c2ccccc2)cc1	?	8	?	0%	10%
O=C1/C(=C\c2ccccc2)C[C@@]2(O)[C@H]3Cc4ccc(O)c5c4[C@@]2(CCN3CC2CC2)[C@@H]1O5	11µM*	·	13µM*	·	·
O=C(N/N=C/c1ccccc1OC(=O)N1CCOCC1)c1cccs1	2.5µM*	-8	13µM*	0%	4%
CCOC(=O)/C(C#N)=C1/SC(C)C(=O)N1c1ccc(Br)cc1 (configuration not stated)	11µM*	-6	-24%	-1%	7%
CC(C)[C@@]1(NC(=O)[C@@H]2C[C@H]3c4cccc5[nH]cc(c45)C[C@@H]3N(C)C2)O[C@]2(O)[C@H]3CCCN3C(=O)CN2C1=O	2%[16.9 µM]	·	-1%[17 µM]	·	·
CCOP(=S)(OCC)OCCSCC	25%	·	-3%	·	·
COC(=O)C1=C(c2ccccc2OCc2ccccc2)C[C@@H]2CC[C@H]1N2C(=O)NCc1ccc(N(C)C)cc1	·	16	·	-1%	16µM*
COC(=O)C1=C(c2ccc(-c3ccccc3)c(F)c2)C[C@@H]2CC[C@H]1N2C(=O)NCCc1ccccc1	·	-71*	·	3%	?
O=c1cc(CN2CC=C(c3ccccc3)CC2)c2c(ccc3ccccc32)o1	5.6µM*	-3	-6%	0%	12%
CCC(=NC1CC1)c1c(O)n(C2CCCCC2)c(=O)[nH]c1=O	26%	-2	27%	0%	10%
CC(=O)NNc1ccccc1	-12%	·	-6%	·	·
COC(=O)[C@]1(C)CC[C@@]2(C)CC[C@@]3(C)C4=CCc5c(cc(O)c(O)c5C)[C@]4(C)CC[C@@]3(C)C2C1 (some centres not stated)	?	·	16µM*	·	·
CN1C(=O)/C(=C/c2cccn2-c2ccc3ccccc3c2)C(=O)NC1=S	13µM*	5	-88%	0%	?
CCOC(=O)C/C(C)=N/NC(=O)COc1ccccc1C	14µM*	-3	?	0%	8%
CCn1ccnc1CN1CCCC(C(=O)c2ccc(SC)cc2)C1 (configuration not stated)	1.6µM*	3	6.3µM*	7%	0%
Cc1ccc(NP(=O)(Oc2ccccc2F)Oc2ccccc2F)cc1C	?	16	-9%	-1%	?
S=c1nc(-c2ccccc2)n(-c2ccccc2)[nH]1	10µM*	-2	?	0%	?
CCCCn1c(O)c(C(CC)=NCc2cc(OC)cc(OC)c2)c(=O)[nH]c1=O	?	-6	-12%	1%	16µM*
CC[n+]1c(-c2ccccc2)c2cc(N)ccc2c2ccc(N)cc21	?	·	11µM*	·	·
COc1ccc(CCNC(=O)c2c(N)n(CCN3CCOCC3)c3nc4ccccc4nc23)cc1OC	21%	-25	-28%	0%	16µM*
CC(C)C[C@H](NC(=O)[C@H](CC(C)C)NC(=O)[C@H](Cc1ccccc1)NC(=O)[C@@H](N)Cc1ccc(O)cc1)C(=O)N[C@@H](CCCN=C(N)N)C(=O)N[C@@H](CC(N)=O)C(=O)N1CCC[C@H]1C(=O)O	5%	·	5%	·	·
NNC(=O)c1nc[nH]c1C(=O)Nc1ccc(Cl)cc1C(=O)c1ccccc1	23%	0	-3%	0%	-1%
CC(C)C#N	3%	·	4%	·	·
SMILES	RORg inh	TSHR antagonist	Gal4-VP16 FLuc	B2AR arrestin	ELG1 repair inh
Cc1nccc2c1[nH]c1ccc(Br)cc12	·	0	·	0%	-7%
c1cc[n+]2c(c1)-c1cccc[n+]1CC2	-27%	·	-6%	·	·
O=c1[nH]c(=S)n(Cc2ccc(F)cc2)c(O)c1/C=N/N1CCCCC1	11µM*	3	?	0%	-11%
Cc1cc(Cl)ccc1OCC(=O)O	9%	1	-5%	0%	11%
CCCN1CCO[C@@H]2c3cc(O)ccc3OC[C@@H]21	8%	·	8%	·	·
CC(C)OC(=O)c1c(N)n(CC2CCCO2)c2nc3ccccc3nc12 (configuration not stated)	-23%	2	-8%	0%	?
CC(C)(C)c1cc([N+](=O)[O-])cc(C(C)(C)C)c1O	14µM*	-30	4.5µM*	0%	?
CCOP(=S)(OCC)Oc1ccc(Cl)cc1Cl	17%	·	-8%	·	·
COc1ccccc1NS(=O)(=O)c1cc(NC(=O)c2ccc(Cl)nc2)ccc1N1CCCC1	·	-18	·	0%	16µM*
CCOC(=O)c1cc(CC)sc1/N=C/c1c(O)[nH]c(=S)[nH]c1=O	18µM*	-2	?	0%	-1%
CN1CCC2(CC1)NC(=O)c1ccccc1N2	-5%	-2	-7%	0%	9%
CC(C)C[C@H]1C(=O)N2CCC[C@H]2[C@]2(O)O[C@](NC(=O)[C@@H]3C=C4c5cccc6[nH]c(Br)c(c56)CC4N(C)C3)(C(C)C)C(=O)N12 (some centres not stated)	?	-12	?	0%	18µM*
Cc1nc(-c2nc(-c3c(C(=O)NNC(=O)c4ccc(Cl)cc4)noc3C)cs2)cs1	10µM*	-4	?	0%	?
CC[C@@]1(O)C(=O)OCc2c1cc1n(c2=O)Cc2cc3c(O)cccc3nc2-1	0.35µM*	·	?	·	·
COC(C(=O)C(O)C(C)O)C1Cc2cc3cc(OC4CC(OC5CC(O)C(OC)C(C)O5)C(OC(C)=O)C(C)O4)c(C)c(O)c3c(O)c2C(=O)C1OC1CC(OC2CC(OC3CC(C)(O)C(OC(C)=O)C(C)O3)C(O)C(C)O2)C(O)C(C)O1 (configuration not stated)	1.3µM*	·	1µM*	·	·
CC(C)(C)c1ccc(-c2n[nH]c(=S)n2CCCN2CCOCC2)cc1	7.9µM*	-3	-26%	0%	-5%
O=Cc1ccc(Cl)cc1Cl	-4%	·	8%	·	·
